# Source: PubChem BioAssay (NCATS)
# Inconclusive results are not listed. Where a call stands in place of a potency, no number is given. Active and inactive are the calls of the source. Calls follow the shape of the dose curve; as a rule, active = well fitted inhibition curve with a large enough effect; inconclusive = small, poorly fitted or top-dose-only effect; inactive = flat fitted curve, though single readings scatter.
# Target: Calcium and integrin-binding protein 1 (Homo sapiens) (UniProt Q99828)
# Assay: Primary qHTS for Identification of Calcium Integrin Binding Protein 1 (CIB1) Competitor (AID 1508620);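 also: GST tagged CIB1 binding a fluorescein labelled alphaIIb integrin peptide tracer; top concentration of the series differs between compounds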
# Conditions: CIB1-GST / FITC-alphaIIb peptide fluorescence polarization; series mostly up to 114 µM
# In short: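 CIB1-GST (1 uM final) and compound incubated 15 min at room temperature before adding FITC-alphaIIb peptide tracer (100 nM final). Competition for binding read by fluorescence polarization (ex 480, em 540) after another 15 min at room temperature.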
# Calcium and integrin-binding protein 1 (Homo sapiens), sequence (Q99828 whole entry, looked up): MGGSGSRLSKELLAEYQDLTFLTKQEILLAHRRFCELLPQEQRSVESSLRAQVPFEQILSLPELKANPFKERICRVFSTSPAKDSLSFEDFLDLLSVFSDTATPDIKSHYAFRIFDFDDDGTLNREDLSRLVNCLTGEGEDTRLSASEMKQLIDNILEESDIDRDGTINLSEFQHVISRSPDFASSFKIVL
SMILES,Potency,"activity change, negative = inhibition"
C=C1OC2CC(C(=O)O)C=CC2NC1=O (stereo not given),inactive,
CC1(C)CCCC2(C)C(C(=O)O)=CCC12 (stereo not given),inactive,
COc1cc(/C=C/C=O)cc(OC)c1O[C@@H]1O[C@H](CO)[C@@H](O)[C@H](O)[C@H]1O,inactive,
COC(=O)C[C@H]1C(C)(C)[C@H](OC(=O)C(C)C)[C@@]2(O)C(=O)[C@]1(C)C1CC[C@]3(C)C(CC(=O)O[C@H]3c3ccoc3)[C@]13O[C@@H]32 (stereo not given in full),inactive,
CC1(C)CC[C@]2(C(=O)O)CC[C@]3(C)C(=CCC4[C@@]5(C)C[C@@H](O)[C@H](O)C(C)(C)C5CC[C@]43C)C2C1 (stereo not given in full),inactive,
CC1=CC(=O)CC(C)(C)[C@H]1/C=C/C(CO)O[C@@H]1O[C@H](CO)[C@@H](O)[C@H](O)[C@H]1O (stereo not given in full),inactive,
Cc1c(NC(=O)c2cc(C(N)=O)nc3cc(F)ccc23)c(C(F)(F)F)nn1Cc1ccc(C#N)cc1,inactive,
CN(C)c1ccc2c(c1)OC(N)=C(C#N)C2c1cccc(C(F)(F)F)c1 (stereo not given),inactive,
C[C@@H]1O[C@@H](O[C@H]2[C@H](O[C@H]3[C@H](O)[C@@H](C(=O)O)O[C@@H](O[C@H]4CC[C@@]5(C)C(CC[C@]6(C)C5CC[C@]57OC[C@@]8(CCC(C)(C)CC85)[C@H](O)C[C@]76C)C4(C)C)[C@@H]3O[C@@H]3O[C@H](CO)[C@@H](O[C@@H]4OC[C@@H](O)[C@H](O)[C@H]4O)[C@H](O)[C@H]3O)O[C@H](CO)[C@H](O)[C@@H]2O)[C@H](O)[C@H](O)[C@H]1O (stereo not given in full),,2.06% [at 12.4 µM] (inactive)
C=C(C)C(=O)O[C@H]1CC2=CC(C/C(C)=C\[C@H]3OC(=O)C(=C)[C@H]13)OC2=O (stereo not given in full),inactive,
